ChEMBL document CHEMBL1157539, “Thousands of chemical starting points for antimalarial lead identification” (Nature, 2010)

The molecules below were run on Plasmodium falciparum (assay: GSK_TCMDC: Inhibition of Plasmodium falciparum Dd2 in whole red blood cells, using parasite LDH activity as an index of growth. Test compounds present at 2uM).
Type: functional

| Compound | Inhibition [%] |
| --- | --- |
| CN(Cc1cc(C(F)(F)F)cc(C(F)(F)F)c1)C(=O)C1CNCC1c1ccc(F)cc1.Cl (stereo not given) | 4 |
| CC(=O)Nc1cccc(C(=O)Nc2cccc(-c3ccc(-c4nc5cc(F)ccc5[nH]4)cc3)c2)c1 | 9 |
| Cc1ccc(CNC(=O)[C@H](Cc2ccccc2)Nc2cc(C)nc(NCC3CCCCC3)n2)cc1.O=C(O)C(F)(F)F | 89 |
| O=C(COC(=O)c1cccc(S(=O)(=O)N2CCc3ccccc32)c1)NNC(=O)c1cccs1 | 4 |
| O=C(Nc1nccs1)c1cn(-c2ccccc2)nc1-c1ccc(Cl)s1 | 18 |
| CN(C)CCOc1cc(NC(=O)/C=C/c2cccc3ccccc23)ccc1I | 7 |
| COc1ccc(NC(=O)c2ccc(-c3nc(-c4cccc(C(F)(F)F)c4)cs3)cc2)cc1N1CCN(C)CC1 | 59 |
| Cc1cc2c3c(N)nc(N)nc3ccc2n1C(C)C | 0 |
| CC(C)N1CCN(c2ccc(OCCCN3CCN(c4cccc(Cl)c4Cl)CC3)c(C(F)(F)F)c2)CC1 | 37 |
| CCNc1cc(C(=O)N[C@@H](Cc2ccccc2)[C@H](O)CNC(C)(C)CC(C)(C)C)c(F)c(N2CCCCS2(=O)=O)c1 | 63 |
| CC(=O)Nc1ccc(CN2Cc3ccc(NC(=O)Nc4ccc(Oc5ccccc5)cc4)cc3C2)s1 | 25 |
| CN(C)CCn1c(N)c(-c2nc3ccccc3s2)c2nc(C#N)c(C#N)nc21 | 40 |
| CC[C@H](C)CNC(=O)c1cncc(-c2ccc(CNCCOc3ccccc3)cc2)c1.O=C(O)C(F)(F)F | 0 |
| Cc1nc2ccc3ccc(CNc4ccc(C#N)cc4)cc3c2c(=O)[nH]1 | 56 |
| Cn1nc(-c2ccc(CNC3CCc4ccccc43)cc2)c2cnc(NCCN3CCCC3)nc21 (stereo not given) | 17 |
| Cn1cnc2c(SCc3ccc(OCc4ccccc4)cc3)ncnc21 | 87 |
| CN1CCC(OC(=O)c2cc3cc(-c4ccccc4)ccc3n2S(=O)(=O)c2ccccc2)CC1.Cl | 10 |
| CC(C)(CNC(=O)C1CCN(CCOCc2ccccc2)CC1)c1nc(-c2ccc(Cl)c(O)c2)c(-c2ccncc2)[nH]1.Cl | 18 |
| Cl.O=C(Nc1ccc(NC2=NCCN2)cc1)c1ccc(C(=O)Nc2ccc(NC3=NCCN3)cc2)cc1 | 86 |
| O=C(Nc1ccc(CN2CCCCC2)cc1)c1ccc(COc2ccc([N+](=O)[O-])cc2)o1 | 0 |

| Compound | Inhibition [%] |
| --- | --- |
| FC(F)(F)c1ccc2[nH]c(-c3ccc(-c4cccc(CNCCN5CCNCC5)c4)cc3)nc2c1.O=C(O)C(F)(F)F | 2 |
| CCOC(=O)c1cc(C(=O)OC)c2ccccn12 | 2 |
| Cc1nc(N)nc(N)c1OCCCCOc1ccccc1.Cl.O | 4 |
| Cc1cc2c(cc1C(F)(F)F)N(C(=O)Nc1cc(C(=O)NC3CCN(Cc4ccccc4)C3)cc(C(F)(F)F)c1)CC2.Cl (stereo not given) | 97 |
| O=[N+]([O-])c1cccc(/C=N/Nc2ccnc3ccc(C(F)(F)F)cc23)c1 | 35 |
| Cc1ccc(Oc2c(-c3ccccc3CN3CCCC3CN(C)C)cnn(C)c2=O)cn1.O=C(O)C(F)(F)F (stereo not given) | 9 |
| CCOc1ccc(C(=O)Nc2cc(Br)c3c(c2)CNCC3)cc1Cl.Cl | 8 |
| Cc1ncccc1C(=O)Nc1cccc(-c2cccc(-c3nc4cc(C(F)(F)F)ccc4[nH]3)c2)c1 | 30 |
| CC(C)c1ccc(OCC(O)CN(C)C(C)C(O)c2ccccc2)c(Br)c1.Cl (stereo not given) | 97 |
| Cc1cccc2nc(-c3cccc(-c4ccc(CNCc5cnn(-c6ccccc6)n5)cc4)c3)[nH]c12.O=C(O)C(F)(F)F | 66 |
| Cc1cc(N[C@@H](Cc2ccccc2)C(=O)NCCOc2ccccc2)nc(Nc2ccccc2)n1.O=C(O)C(F)(F)F | 63 |
| CCOc1ccc2c(N/N=C/c3cccc([N+](=O)[O-])c3)cc(C)nc2c1 | 97 |
| O=C(Nc1ccc2c(c1)CCN(C1CCC1)CC2)c1cn(-c2ccccc2)nc1-c1ccccc1.O=C(O)C(F)(F)F | 10 |
| Cl.O=C(Nc1ccnc2ccccc12)NC1CCN(CCc2ccccc2)CC1 | 43 |
| Cl.OCCNc1nc(Nc2ccccc2)nc2ccccc12 | 61 |
| Cc1cc(=O)c2cc(-c3ccc(OC(F)(F)F)cc3)ccc2[nH]1 | 95 |
| CN1CCN(CC(O)CNC(=O)Nc2ccc(Br)cc2)CC1.O=C(O)C(F)(F)F (stereo not given) | 100 |
| Cc1ccc(-c2nnc(Nc3ccc(C(=O)N4CCCCC4)cc3)c3ccccc23)cc1S(=O)(=O)NCC1CCCO1 (stereo not given) | 99 |
| CN(c1ccc(NC(=O)Nc2cc(C(C)(C)C)on2)cc1)c1ccnc(NCCOC(=O)Nc2cc(C(C)(C)C)on2)n1.O=C(O)C(F)(F)F | 54 |
| CNS(=O)(=O)Cc1ccc(Nc2nccc(Nc3cccc4c3cnn4C(=O)Nc3ccccc3)n2)cc1 | 5 |

What follows are molecules tested on HepG2 (assay: GSK_TCMDC: Percent inhibition of human HepG2 cell line. Test compounds present at 10uM.).
Type: functional

| Compound | Inhibition [%] |
| --- | --- |
| CN(Cc1cc(C(F)(F)F)cc(C(F)(F)F)c1)C(=O)C1CNCC1c1ccc(F)cc1.Cl (stereo not given) | 1 |
| CC(=O)Nc1cccc(C(=O)Nc2cccc(-c3ccc(-c4nc5cc(F)ccc5[nH]4)cc3)c2)c1 | 60 |
| Cc1ccc(CNC(=O)[C@H](Cc2ccccc2)Nc2cc(C)nc(NCC3CCCCC3)n2)cc1.O=C(O)C(F)(F)F | 0 |
| O=C(COC(=O)c1cccc(S(=O)(=O)N2CCc3ccccc32)c1)NNC(=O)c1cccs1 | 4 |
| O=C(Nc1nccs1)c1cn(-c2ccccc2)nc1-c1ccc(Cl)s1 | 9 |
| CN(C)CCOc1cc(NC(=O)/C=C/c2cccc3ccccc23)ccc1I | 55 |
| COc1ccc(NC(=O)c2ccc(-c3nc(-c4cccc(C(F)(F)F)c4)cs3)cc2)cc1N1CCN(C)CC1 | 29 |
| Cc1cc2c3c(N)nc(N)nc3ccc2n1C(C)C | 70 |
| CC(C)N1CCN(c2ccc(OCCCN3CCN(c4cccc(Cl)c4Cl)CC3)c(C(F)(F)F)c2)CC1 | 79 |
| CCNc1cc(C(=O)N[C@@H](Cc2ccccc2)[C@H](O)CNC(C)(C)CC(C)(C)C)c(F)c(N2CCCCS2(=O)=O)c1 | 8 |
| CC(=O)Nc1ccc(CN2Cc3ccc(NC(=O)Nc4ccc(Oc5ccccc5)cc4)cc3C2)s1 | 9 |
| CN(C)CCn1c(N)c(-c2nc3ccccc3s2)c2nc(C#N)c(C#N)nc21 | 4 |
| CC[C@H](C)CNC(=O)c1cncc(-c2ccc(CNCCOc3ccccc3)cc2)c1.O=C(O)C(F)(F)F | 7 |
| Cc1nc2ccc3ccc(CNc4ccc(C#N)cc4)cc3c2c(=O)[nH]1 | 55 |
| Cn1nc(-c2ccc(CNC3CCc4ccccc43)cc2)c2cnc(NCCN3CCCC3)nc21 (stereo not given) | 21 |
| Cn1cnc2c(SCc3ccc(OCc4ccccc4)cc3)ncnc21 | 1 |
| CN1CCC(OC(=O)c2cc3cc(-c4ccccc4)ccc3n2S(=O)(=O)c2ccccc2)CC1.Cl | 31 |
| CC(C)(CNC(=O)C1CCN(CCOCc2ccccc2)CC1)c1nc(-c2ccc(Cl)c(O)c2)c(-c2ccncc2)[nH]1.Cl | 11 |
| Cl.O=C(Nc1ccc(NC2=NCCN2)cc1)c1ccc(C(=O)Nc2ccc(NC3=NCCN3)cc2)cc1 | 15 |
| O=C(Nc1ccc(CN2CCCCC2)cc1)c1ccc(COc2ccc([N+](=O)[O-])cc2)o1 | 12 |

| Compound | Inhibition [%] |
| --- | --- |
| FC(F)(F)c1ccc2[nH]c(-c3ccc(-c4cccc(CNCCN5CCNCC5)c4)cc3)nc2c1.O=C(O)C(F)(F)F | 13 |
| CCOC(=O)c1cc(C(=O)OC)c2ccccn12 | 44 |
| Cc1nc(N)nc(N)c1OCCCCOc1ccccc1.Cl.O | 62 |
| Cc1cc2c(cc1C(F)(F)F)N(C(=O)Nc1cc(C(=O)NC3CCN(Cc4ccccc4)C3)cc(C(F)(F)F)c1)CC2.Cl (stereo not given) | 22 |
| O=[N+]([O-])c1cccc(/C=N/Nc2ccnc3ccc(C(F)(F)F)cc23)c1 | 0 |
| Cc1ccc(Oc2c(-c3ccccc3CN3CCCC3CN(C)C)cnn(C)c2=O)cn1.O=C(O)C(F)(F)F (stereo not given) | 0 |
| CCOc1ccc(C(=O)Nc2cc(Br)c3c(c2)CNCC3)cc1Cl.Cl | 13 |
| Cc1ncccc1C(=O)Nc1cccc(-c2cccc(-c3nc4cc(C(F)(F)F)ccc4[nH]3)c2)c1 | 34 |
| CC(C)c1ccc(OCC(O)CN(C)C(C)C(O)c2ccccc2)c(Br)c1.Cl (stereo not given) | 36 |
| Cc1cccc2nc(-c3cccc(-c4ccc(CNCc5cnn(-c6ccccc6)n5)cc4)c3)[nH]c12.O=C(O)C(F)(F)F | 20 |
| Cc1cc(N[C@@H](Cc2ccccc2)C(=O)NCCOc2ccccc2)nc(Nc2ccccc2)n1.O=C(O)C(F)(F)F | 2 |
| CCOc1ccc2c(N/N=C/c3cccc([N+](=O)[O-])c3)cc(C)nc2c1 | 4 |
| O=C(Nc1ccc2c(c1)CCN(C1CCC1)CC2)c1cn(-c2ccccc2)nc1-c1ccccc1.O=C(O)C(F)(F)F | 38 |
| Cl.O=C(Nc1ccnc2ccccc12)NC1CCN(CCc2ccccc2)CC1 | 7 |
| Cl.OCCNc1nc(Nc2ccccc2)nc2ccccc12 | 5 |
| Cc1cc(=O)c2cc(-c3ccc(OC(F)(F)F)cc3)ccc2[nH]1 | 0 |
| CN1CCN(CC(O)CNC(=O)Nc2ccc(Br)cc2)CC1.O=C(O)C(F)(F)F (stereo not given) | 5 |
| Cc1ccc(-c2nnc(Nc3ccc(C(=O)N4CCCCC4)cc3)c3ccccc23)cc1S(=O)(=O)NCC1CCCO1 (stereo not given) | 0 |
| CN(c1ccc(NC(=O)Nc2cc(C(C)(C)C)on2)cc1)c1ccnc(NCCOC(=O)Nc2cc(C(C)(C)C)on2)n1.O=C(O)C(F)(F)F | 59 |
| CNS(=O)(=O)Cc1ccc(Nc2nccc(Nc3cccc4c3cnn4C(=O)Nc3ccccc3)n2)cc1 | 45 |
